The full ranking holds about 16,000 sequences; the median of “rpm ratio (pull-down/input)” is about 0.94, and the highest 2% start at about 1.7. Many of the other results were omitted from the sample, so the highest values are more common in it than they were.

Binding signal data for 34 sequences are collected here from paper PMC12820563, “FoxP3 forms a head-to-head dimer in vivo and stabilizes its multimerization on adjacent microsatellites”.

This assay concerns the target T1, MBP-FoxP1dN (Mus musculus, UniProt P58462 326-579).
T1 sequence: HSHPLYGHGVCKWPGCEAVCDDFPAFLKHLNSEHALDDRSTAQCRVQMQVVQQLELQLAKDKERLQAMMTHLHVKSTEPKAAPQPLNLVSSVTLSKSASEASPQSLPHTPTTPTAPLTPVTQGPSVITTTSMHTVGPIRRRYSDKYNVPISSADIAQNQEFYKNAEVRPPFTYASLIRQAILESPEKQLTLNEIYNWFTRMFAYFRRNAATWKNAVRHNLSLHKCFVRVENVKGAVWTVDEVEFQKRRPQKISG
Briefly: PD-seq (MBP pull-down with sequencing); 20 mM Tris-HCl pH 7.5, 100 mM NaCl, 1.5 mM MgCl2, 0.4 uM protein, 0.1 uM dsDNA library, 30 min, room temperature, amylose pull-down; high values mean tight binding. As to conditions: protein: recombinant; tags: His6-MBP; chain copies: 2; dsDNA, one strand shown. In short, it runs like this:
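His6-MBP-tagged mouse FoxP3 or FoxP1 fragment lacking the N-terminus, expressed in E. coli, was mixed at 0.4 µM with 0.1 µM Klenow-filled double-stranded degenerate DNA library. Incubation was 30 min at room temperature in Tris pH 7.5 buffer with NaCl and MgCl2. Complexes were caught on amylose resin and washed three times; DNA was released with proteinase K, PCR-barcoded and Illumina-sequenced. Binding is reads-per-million enrichment, pull-down over input, with replicates pooled.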
Take “GATGATTGTTCTCCCAGCTGATGAATTCGATCTATCGAGTAAACAAATTTTCCTAATCTTTCTGTTCAAGCGCCATCTAC”: the binding signal was 0.885 RPM ratio (pull-down/input).
Take “GATGATTGTTCTCCCAGCTGATGAATTTCATCTATCGAGTAAACAAATTTTCCTAATCTTTCTGTTCAAGCGCCATCTAC”: the binding signal is 0.877 RPM ratio (pull-down/input).
For “GATGATTGTTCTCCCAGCTGATGAATTTTTTATGTCGAGTAAACAAATTTTCCTAATCTTTCTGTTCAAGCGCCATCTAC”, the binding signal is 1.04 RPM ratio (pull-down/input).
The value for “GATGATTGTTCTCCCAGCTGATGAATTGCTTATATCGAGTAAACAAATTTTCCTAATCTTTCTGTTCAAGCGCCATCTAC” was 1.34 RPM ratio (pull-down/input); that for “GATGATTGTTCTCCCAGCTGATGAATTGTGGTTATCGAGTAAACAAATTTTCCTAATCTTTCTGTTCAAGCGCCATCTAC” was 1.27 RPM ratio (pull-down/input); that for “GATGATTGTTCTCCCAGCTGATGAATTCATCGTCTCGAGTAAACAAATTTTCCTAATCTTTCTGTTCAAGCGCCATCTAC” was 0.784 RPM ratio (pull-down/input).
The same measure for “GATGATTGTTCTCCCAGCTGATGAATTCAGCACTTCGAGTAAACAAATTTTCCTAATCTTTCTGTTCAAGCGCCATCTAC”: 0.847 RPM ratio (pull-down/input).
“GATGATTGTTCTCCCAGCTGATGAATTTGCTGGGTCGAGTAAACAAATTTTCCTAATCTTTCTGTTCAAGCGCCATCTAC”: the binding signal is 0.859 RPM ratio (pull-down/input).
The same measure for “GATGATTGTTCTCCCAGCTGATGAATTTCAGTCATCGAGTAAACAAATTTTCCTAATCTTTCTGTTCAAGCGCCATCTAC”: 1 RPM ratio (pull-down/input); for “GATGATTGTTCTCCCAGCTGATGAATTCTTTATTTCGAGTAAACAAATTTTCCTAATCTTTCTGTTCAAGCGCCATCTAC”: 1.03 RPM ratio (pull-down/input).
The value for “GATGATTGTTCTCCCAGCTGATGAATTAAGATGATCGAGTAAACAAATTTTCCTAATCTTTCTGTTCAAGCGCCATCTAC” was 0.992 RPM ratio (pull-down/input).
The value for “GATGATTGTTCTCCCAGCTGATGAATTATTGGTATCGAGTAAACAAATTTTCCTAATCTTTCTGTTCAAGCGCCATCTAC” was 1.55 RPM ratio (pull-down/input); that for “GATGATTGTTCTCCCAGCTGATGAATTTACATAATCGAGTAAACAAATTTTCCTAATCTTTCTGTTCAAGCGCCATCTAC” was 1.76 RPM ratio (pull-down/input).
For “GATGATTGTTCTCCCAGCTGATGAATTGTTTATGTCGAGTAAACAAATTTTCCTAATCTTTCTGTTCAAGCGCCATCTAC”, the binding signal was 2.77 RPM ratio (pull-down/input).
In the case of “GATGATTGTTCTCCCAGCTGATGAATTTATTTTATCGAGTAAACAAATTTTCCTAATCTTTCTGTTCAAGCGCCATCTAC”, the binding signal is 1.46 RPM ratio (pull-down/input).
The value for “GATGATTGTTCTCCCAGCTGATGAATTGTGTTCTTCGAGTAAACAAATTTTCCTAATCTTTCTGTTCAAGCGCCATCTAC” was 1.33 RPM ratio (pull-down/input).
As to “GATGATTGTTCTCCCAGCTGATGAATTCTGTTATTCGAGTAAACAAATTTTCCTAATCTTTCTGTTCAAGCGCCATCTAC”, the binding signal was 1.78 RPM ratio (pull-down/input).
The value for “GATGATTGTTCTCCCAGCTGATGAATTGGCGATTTCGAGTAAACAAATTTTCCTAATCTTTCTGTTCAAGCGCCATCTAC” was 0.865 RPM ratio (pull-down/input); that for “GATGATTGTTCTCCCAGCTGATGAATTACTCGTCTCGAGTAAACAAATTTTCCTAATCTTTCTGTTCAAGCGCCATCTAC” was 0.904 RPM ratio (pull-down/input).
The same measure for “GATGATTGTTCTCCCAGCTGATGAATTATGAGTCTCGAGTAAACAAATTTTCCTAATCTTTCTGTTCAAGCGCCATCTAC”: 0.886 RPM ratio (pull-down/input); for “GATGATTGTTCTCCCAGCTGATGAATTGCTGTTGTCGAGTAAACAAATTTTCCTAATCTTTCTGTTCAAGCGCCATCTAC”: 2.5 RPM ratio (pull-down/input); for “GATGATTGTTCTCCCAGCTGATGAATTGATGCACTCGAGTAAACAAATTTTCCTAATCTTTCTGTTCAAGCGCCATCTAC”: 1.72 RPM ratio (pull-down/input).
As for “GATGATTGTTCTCCCAGCTGATGAATTGTATTAATCGAGTAAACAAATTTTCCTAATCTTTCTGTTCAAGCGCCATCTAC”, the binding signal is 1.24 RPM ratio (pull-down/input).
As to “GATGATTGTTCTCCCAGCTGATGAATTTGGTACGTCGAGTAAACAAATTTTCCTAATCTTTCTGTTCAAGCGCCATCTAC”, the binding signal was 0.997 RPM ratio (pull-down/input).
For the sequence “GATGATTGTTCTCCCAGCTGATGAATTACGGGCATCGAGTAAACAAATTTTCCTAATCTTTCTGTTCAAGCGCCATCTAC”, the binding signal is 1.11 RPM ratio (pull-down/input).
The same measure for “GATGATTGTTCTCCCAGCTGATGAATTTATCAGATCGAGTAAACAAATTTTCCTAATCTTTCTGTTCAAGCGCCATCTAC”: 1.03 RPM ratio (pull-down/input); for “GATGATTGTTCTCCCAGCTGATGAATTATTGAAATCGAGTAAACAAATTTTCCTAATCTTTCTGTTCAAGCGCCATCTAC”: 1.23 RPM ratio (pull-down/input); for “GATGATTGTTCTCCCAGCTGATGAATTAGATTTCTCGAGTAAACAAATTTTCCTAATCTTTCTGTTCAAGCGCCATCTAC”: 0.85 RPM ratio (pull-down/input).
The value for “GATGATTGTTCTCCCAGCTGATGAATTCTTTTTATCGAGTAAACAAATTTTCCTAATCTTTCTGTTCAAGCGCCATCTAC” was 1 RPM ratio (pull-down/input); that for “GATGATTGTTCTCCCAGCTGATGAATTGTTTTGTTCGAGTAAACAAATTTTCCTAATCTTTCTGTTCAAGCGCCATCTAC” was 1.97 RPM ratio (pull-down/input).
On to “GATGATTGTTCTCCCAGCTGATGAATTTTTTACCTCGAGTAAACAAATTTTCCTAATCTTTCTGTTCAAGCGCCATCTAC”, for which the binding signal was 0.943 RPM ratio (pull-down/input).
Regarding “GATGATTGTTCTCCCAGCTGATGAATTATTGGCTTCGAGTAAACAAATTTTCCTAATCTTTCTGTTCAAGCGCCATCTAC”, the binding signal was 1.1 RPM ratio (pull-down/input).
The value for “GATGATTGTTCTCCCAGCTGATGAATTTTACTAATCGAGTAAACAAATTTTCCTAATCTTTCTGTTCAAGCGCCATCTAC” was 1.14 RPM ratio (pull-down/input); that for “GATGATTGTTCTCCCAGCTGATGAATTTTGCTTATCGAGTAAACAAATTTTCCTAATCTTTCTGTTCAAGCGCCATCTAC” was 2.09 RPM ratio (pull-down/input).
